Measurements published in PubChem BioAssay (NCI).
The panel holds about 83,000 compounds, 20% with a hit somewhere; the sample as a whole holds those more often.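 48-hour exposure, single concentration, 96-well plates; percent growth endpoint where 0 means no net growth. Active: below 10.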 The source made the active and inactive calls.

Experiments:
Test in all cases: NCI-60 one-dose screen, 48 h (100 = growth as untreated, 0 = no growth, -100 = all killed)
Details in all cases: 10 µM unless noted
[1] = test system: DU-145 prostate
[2] = test system: K-562 leukemia
[3] = test system: MALME-3M melanoma
[4] = test system: MDA-MB-231 breast
[5] = test system: RXF 393 renal
[6] = test system: SF-268 CNS
[7] = test system: SF-295 CNS
[8] = test system: SF-539 CNS
[9] = test system: UACC-257 melanoma
[10] = test system: M14 melanoma
[11] = test system: HCT-15 colon
[12] = test system: HT29 colon
[13] = test system: SNB-75 CNS
[14] = test system: SNB-19 CNS
[15] = test system: U251 CNS
[16] = test system: PC-3 prostate
[17] = test system: SK-MEL-5 melanoma
[18] = test system: UACC-62 melanoma
[19] = test system: LOX IMVI melanoma
[20] = test system: SK-MEL-28 melanoma

| Structure (SMILES) | growth [1] | growth [2] | growth [3] | growth [4] | growth [5] | growth [6] | growth [7] | growth [8] | growth [9] | growth [10] | growth [11] | growth [12] | growth [13] | growth [14] | growth [15] | growth [16] | growth [17] | growth [18] | growth [19] | growth [20] |
| --- | --- | --- | --- | --- | --- | --- | --- | --- | --- | --- | --- | --- | --- | --- | --- | --- | --- | --- | --- | --- |
| O=C(O)c1ccc2c(c1Cl)C(=O)c1ccccc1C2=O | 107% (inactive) | 73.7% (inactive) | 132% (inactive) | 112% (inactive) | 165% (inactive) | 113% (inactive) | 108% (inactive) | 102% (inactive) | 109% (inactive) | 103% (inactive) | 95.9% (inactive) | 87.5% (inactive) | 73.1% (inactive) | 98.8% (inactive) | 99.1% (inactive) | 116% (inactive) | 102% (inactive) | 97.7% (inactive) | 97.2% (inactive) | 107% (inactive) |
| COc1cccc(-c2nn(-c3ccccc3)cc2-c2ccnc(NCCNC(=O)Nc3ccc(Cl)c(Cl)c3)c2)c1 | 2.24% (active) | 2.28% (active) | 25.3% (inactive) | -22.9% (active) | -9.27% (active) | 9.11% (active) | 2.94% (active) | -0.925% (active) | 16% (inactive) | -36.8% (active) | 7.83% (active) | -20.5% (active) | -1.39% (active) | 28.9% (inactive) | -11.6% (active) | 4.19% (active) | 3.01% (active) | -14.2% (active) | -68.8% (active) | 16.1% (inactive) |
| Cc1ccc(NCCN(C)C)c2c(=O)c3ccccc3sc12 | 23.8% (inactive) | 21.3% (inactive) | 76.4% (inactive) | 24.3% (inactive) | 2.41% (active) | 17.1% (inactive) | 29.4% (inactive) | 30.8% (inactive) | 1.5% (active) | 5.06% (active) | 6.89% (active) | -38.3% (active) | 41.2% (inactive) | 20.2% (inactive) | 10.8% (inactive) | 36.2% (inactive) | -73.6% (active) | -5.6% (active) | -41.6% (active) | 2.84% (active) |
| CCCCNC(=O)Oc1ccc2c(=O)c3sc4c(=O)c5ccccc5c(=O)c4c3c(=O)c2c1 | -98.5% (active) | -34.3% (active) | -98% (active) | -22.2% (active) | -87.1% (active) | -48.1% (active) | -98.1% (active) | -96.6% (active) | -95.7% (active) | -77.6% (active) | -84% (active) | -41.6% (active) | -98.3% (active) | -93.6% (active) | -73% (active) | -15.5% (active) | -96.9% (active) | -75% (active) | -72.9% (active) | -73.3% (active) |
| N#Cc1nc(C#N)c(Sc2ccccc2)c(Sc2ccccc2)c1Sc1ccccc1 | -47.8% (active) | -41.2% (active) | -20.6% (active) | -32.7% (active) | -38.7% (active) | -67.6% (active) | 1.87% (active) | -86.6% (active) | -59.2% (active) | -28.9% (active) | -53.7% (active) | -67.2% (active) | -61.2% (active) | -45.7% (active) | -81.9% (active) | 21.5% (inactive) | -93.2% (active) | -57.2% (active) | -79.2% (active) | -84.3% (active) |
| Nc1ccc2c(c1)c(N)nn2C(=O)Nc1ccc(Cc2ccccc2)cc1 | 79.3% (inactive) | -5.66% (active) | 75.3% (inactive) | 60.6% (inactive) | 99.8% (inactive) | 83.9% (inactive) | 48% (inactive) | 73.6% (inactive) | 79.1% (inactive) | 46.8% (inactive) | 44.5% (inactive) | 76.8% (inactive) | 126% (inactive) | 105% (inactive) | 59.9% (inactive) | 60.2% (inactive) | 71.7% (inactive) | 7.09% (active) | 40.3% (inactive) | 115% (inactive) |
| C(=N\Nc1ncc(-c2cc3cc4c(cc3o2)OCO4)s1)/c1ccco1 | 12.4% (inactive) | 21.7% (inactive) | 25% (inactive) | 42.4% (inactive) | 17.1% (inactive) | 39.2% (inactive) | 84.8% (inactive) | 7% (active) | 80.1% (inactive) | 52.5% (inactive) | 18.4% (inactive) | 36.9% (inactive) | 51.2% (inactive) | 53.9% (inactive) | 37% (inactive) | 33.6% (inactive) | 87.4% (inactive) | 88.8% (inactive) | -48.8% (active) | 81% (inactive) |
| CN(C)c1ccc(-c2cc(-c3ccc(Nc4nc(Nc5ccc(Cl)cc5)nc(Nc5ccc(Cl)cc5)n4)cc3)no2)cc1 | 47.7% (inactive) | 24.8% (inactive) | 54% (inactive) | 35.6% (inactive) | -42.1% (active) | 45% (inactive) | -16.8% (active) | 46.1% (inactive) | 65.7% (inactive) | 61.6% (inactive) | 39% (inactive) | 33.9% (inactive) | 19.6% (inactive) | 65.7% (inactive) | 27.4% (inactive) | 6.65% (active) | 34.5% (inactive) | 66.2% (inactive) | 29% (inactive) | 31.3% (inactive) |
| CCN(CC)CCN1C(=O)c2c(c(C)c3c(oc4cc(O)ccc43)c2C)C1=O | -89.2% (active) | -58.5% (active) | 84.2% (inactive) | -68.7% (active) | 79.4% (inactive) | 74.5% (inactive) | 103% (inactive) | 90.8% (inactive) | 97.7% (inactive) | -79.3% (active) | -58.9% (active) | -37.2% (active) | 90.3% (inactive) | 9.88% (active) | -87.9% (active) | -75.1% (active) | 79% (inactive) | 86.2% (inactive) | 94% (inactive) | 63.1% (inactive) |
| O=c1[nH]ccc2nc(N3CCC(O)CC3)nc(Nc3ccc(N4CCOCC4)cc3)c12 | 59.8% (inactive) | 70.1% (inactive) | 28.4% (inactive) | 64.3% (inactive) | 15.6% (inactive) | 61.9% (inactive) | 108% (inactive) | 28.7% (inactive) | 53.2% (inactive) | 41.4% (inactive) | 31.2% (inactive) | 23.2% (inactive) | 63.5% (inactive) | 97.1% (inactive) | 88.2% (inactive) | 89.8% (inactive) | 39% (inactive) | 80.3% (inactive) | 46.4% (inactive) | 82.6% (inactive) |
| COC(=O)[C@]12CC[C@@H](C)[C@H](C)[C@@H]1C1=CC[C@@H]3[C@@]4(C)C(C=O)=C[C@@](C)(COS(C)(=O)=O)C4[C@H](O)C[C@@]3(C)[C@]1(C)CC2 (stereo not given in full) | -93.6% (active) | 1.48% (active) | -78.6% (active) | -74.9% (active) | -96.4% (active) | -74.4% (active) | -87.3% (active) | -89.6% (active) | -82.2% (active) | -59.9% (active) | -70.3% (active) | -85.2% (active) | -92.1% (active) | -67.7% (active) | -96.2% (active) | -36% (active) | -91.6% (active) | -38.4% (active) | -97.3% (active) | -57.7% (active) |
| CC(=O)c1nc(Nc2ccc(C)cc2)sc1C | 102% (inactive) | 97.6% (inactive) | 113% (inactive) | 91.3% (inactive) | 96.2% (inactive) | 91% (inactive) | 104% (inactive) | 101% (inactive) | 92.1% (inactive) | 97.1% (inactive) | 94.1% (inactive) | 105% (inactive) | 75% (inactive) | 93.1% (inactive) | 95.8% (inactive) | 93.1% (inactive) | 98.6% (inactive) | 98.6% (inactive) | 100% (inactive) | 95.2% (inactive) |
| CC1=NOC(=O)/C1=C\c1ccc(O)cc1 | 111% (inactive) | 98.2% (inactive) | 100% (inactive) | 95.1% (inactive) | 115% (inactive) | 98.4% (inactive) | 99.6% (inactive) | 98.8% (inactive) | 101% (inactive) | 103% (inactive) | 104% (inactive) | 106% (inactive) | 77.9% (inactive) | 99% (inactive) | 101% (inactive) | 101% (inactive) | 101% (inactive) | 100% (inactive) | 96.8% (inactive) | 103% (inactive) |
| C[n+]1cc2cc(C(N)=O)[nH]c3c(=N)c(Cl)c(N)c1c23 | 69.7% (inactive) | 53% (inactive) | 99.1% (inactive) | 53.7% (inactive) | 73.8% (inactive) | 64.8% (inactive) | 74.1% (inactive) | 90.6% (inactive) | 45.5% (inactive) | 59.9% (inactive) | 42.1% (inactive) | 35.3% (inactive) | 86.3% (inactive) | 75.1% (inactive) | 62.2% (inactive) | 48.4% (inactive) | 79.2% (inactive) | 78% (inactive) | 64.2% (inactive) | 109% (inactive) |
| COc1cccc(-c2nc3sccn3c2-c2ccnc(NCCNS(=O)(=O)c3cccc(Cl)c3)c2)c1 | 44.1% (inactive) | 25.3% (inactive) | 63.2% (inactive) | 68.3% (inactive) | 47.5% (inactive) | 42.7% (inactive) | 33.8% (inactive) | 72.6% (inactive) | 58% (inactive) | 48.4% (inactive) | 37.8% (inactive) | 45.7% (inactive) | 36.6% (inactive) | 65% (inactive) | 58.8% (inactive) | 20.2% (inactive) | 20.2% (inactive) | 12.1% (inactive) | 46.7% (inactive) | 68.4% (inactive) |
